Drawing on PubChem BioAssay (NCI), this text covers growth for 40 molecules.

Compounds without any hit were thinned out: in the full panel of roughly 83,000, 20% have a hit.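 Activity criterion: percent growth below 10, measured after cells in 96-well plates were exposed to a single compound concentration for 48 hours.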 Calls of active or inactive are those of the source.

The assay has as its system HS 578T breast. The experiment in a line: NCI-60 one-dose screen, 48 h (100 = growth as untreated, 0 = no growth, -100 = all killed). As to conditions: 10 µM unless noted. On the procedure: Growth inhibition of the HS 578T human tumor cell line is measured as a screen for anti-cancer activity. Cells are grown in 96 well plates and exposed to the test compound for 48 hours. Compounds are tested at a single concentration, which is 10^-5 M for most compounds. The reported endpoint is percent growth (GI% or GIPRCNT), where numbers from 0 - 100% represent growth inhibition, and numbers from -100% - 0 represent cell death. For example, a value of 40 represents 60% growth inhibition. A value of 0 means no net growth occurred over the course of the experiment. A value of -40 indicates 40% of cells at the beginning of the experiment died by the end of the experiment. A value of -100 means all cells are dead at the end of the experiment.
NCI-60 Human Tumor Cell Lines Screen was performed using the standard one-dose NCI protocol, which is described in more detail at https://dtp.cancer.gov/discovery_development/nci-60/default.htm.
Compounds with GIPRCNT values below 10 were considered active. Activity score was based on GIPRCNT using the following formula: […]
Score is 0 for GIPRCNT values of 100 or above, 50 for GIPRCNT values of 0, and 100 for GIPRCNT values of -100.
Take `CCCCCCCCCCCCOC(=N)N(C)C`: the growth was 97.1% (inactive).

For the molecule `Nc1nc2c(c3cnccc13)C(c1cccc(Br)c1)Cc1cnccc1-2` (stereo not given), the growth is 42.3% (inactive).

As to `COc1ccc2c(c1)cn1c3ccc(O)cc3[nH]c(=O)c21`, the growth was -22.9% (active).

As for `Cc1ncc(C(=O)Nc2ccc(CN3CCN(C)CC3)c(C(F)(F)F)c2)cc1C#Cc1cnc(NC2CC2)c2ncccc12`, the growth was 43% (inactive).

As to `COc1ccc(-c2nc(SCC(C)C)nc(Nc3ccccc3)c2C#N)cc1`, the growth is 72.7% (inactive).

As to `CC(=O)N1N=C(c2ccc(Cl)cc2)CC1c1cn(-c2ccccc2)nc1-c1ccc([N+](=O)[O-])cc1` (stereo not given), the growth is 125% (inactive).

On to `COc1ccc(OC)c(Cn2cc3c(c2-c2ccccc2)CCc2cnoc2-3)c1`, for which the growth is 59.3% (inactive).

As to `c1cc[c]([Bi]([c]2ccccc2)[c]2ccccc2)cc1`, the growth was 100% (inactive).

Take `CCCCN(CCCC)CC(O)CN(CC)CC` (stereo not given): the growth is 120% (inactive).

As to `COC(=O)c1ccc(C(=Nc2ccc(N(C)C(=O)CN3CCN(C)CC3)cc2)c2c(O)[nH]c3ccc(C(=O)OC)cc23)cc1`, the growth is 8.61% (active).

Turning to `Cc1c(Cc2ccccc2)c(=O)oc2c(C)c(OCc3n[nH]c(=S)o3)ccc12`, the growth was 62.3% (inactive).

Regarding `O=C(Nc1ccc(-n2cc(-c3ccncc3)c(-c3ccc(Cl)c(O)c3)n2)cc1)c1cc(Cl)cc(Cl)c1`, the growth was -14.5% (active).

For the molecule `COC(=O)Nc1nc2ccc(C(=O)c3ccccc3N(C)C3COC3)cc2[nH]1`, the growth was 22.5% (inactive).

For `CC1(C)C(O)NC(Cl)=C(C#N)C1(C#N)C#N` (stereo not given), the growth is 114% (inactive).

For the molecule `CC(=O)Nc1nc(C)c(C(=O)NN)s1`, the growth was 86% (inactive).

On to `COc1cc(C(=O)Nc2ccc(N(C)C)cc2)cc(OC)c1OC`, for which the growth was 95.5% (inactive).

As to `COc1nc(OC)nc(-c2cc(-c3cc(OC)c(OC)c(OC)c3)no2)n1`, the growth is 95.2% (inactive).

Consider `CCCNC(=O)Oc1ccc(/C(=C(/C)Cc2ccc(OC)cc2)c2ccc(OCCN3CCCCC3)cc2)cc1`, for which the growth was 71.7% (inactive).

For the molecule `c1ccc2[nH]c(-c3ccc(OCCCCCOc4ccc(-c5nc6ccccc6[nH]5)cc4)cc3)nc2c1`, the growth was 4.31% (active).

Take `COc1ccc(C2=NN(C(=O)c3cc(-c4ccc(C)cc4)nc4ccccc34)C(c3cc(-c4ccccc4)nn3-c3ccccc3)C2)cc1` (stereo not given): the growth is 95.8% (inactive).

With `CCC(CCCN1C(=O)c2ccccc2C1=O)Nc1cc(OC)cc2c(C)ccnc12` (stereo not given), the growth was 86.7% (inactive).

On to `Nc1ccc(S(=O)(=O)c2ccc(NO)cc2)cc1`, for which the growth is 97% (inactive).

In the case of `Nc1ncn([C@@H]2O[C@H](CO)[C@@H](O)C2(F)F)c(=O)n1`, the growth is 90.4% (inactive).

Take `COCn1c(C(=O)OC)cc2oc(/C=C3/SC(=S)N(N)C3=O)cc21`: the growth is 55.8% (inactive).

As to `CC(C)CSc1nc(-c2ccc(F)cc2)c(C#N)c(N2CCCCC2)n1`, the growth was 99.4% (inactive).

In the case of `COc1ccc(C(=O)c2no[n+]([O-])c2C(=O)c2ccc(OC)cc2)cc1`, the growth is 108% (inactive).

For `C/C(=N\Nc1ccc(Cl)cn1)c1ccc2ccccc2n1`, the growth is 37.7% (inactive).

For the molecule `COC(=O)C(C)[C@H]1CC[C@@H]2[C@]1(C)CC=C1[C@]23C=C[C@]2(C[C@@H](OC(C)=O)CC[C@]12C)C(C(=O)OC)C3C(=O)OC` (stereo not given in full), the growth was 102% (inactive).

In the case of `COc1ccc(C2C3(C#N)C(N)=NC(=C(C#N)C#N)C23C#N)cc1OC` (stereo not given), the growth is 96.5% (inactive).

As for `CCCCCCCCCC[N+](C)(C)N`, the growth is 91.9% (inactive).

Consider `CC[C@H](Nc1ncnc2nc[nH]c12)c1nc2cccc(NCc3ccc(C(=O)NO)o3)c2c(=O)n1-c1ccccc1`, for which the growth is 84.7% (inactive).

Take `O=C(/C=C1\C(=O)N(Cc2ccc([N+](=O)[O-])cc2)c2ccccc21)c1ccc(OCCN2CCCCC2)cc1`: the growth was 6.94% (active).

With `Br/C(=N\Nc1nn[nH]n1)c1ccccc1`, the growth is 99.4% (inactive).

As for `C=C(NC(=O)[C@H](C(C)C)N(C)c1cccc2[nH]ccc12)C(=O)OC`, the growth was 102% (inactive).

In the case of `COc1ccccc1Nc1nnc(COc2ccc(CNC(=O)CCCC/C=C/C(C)C)cc2OC)o1`, the growth was 98% (inactive).

Take `C=C[C@]1(C)C=C2C(=O)[C@@]3(O)OC[C@@]4(CCCC(C)(C)C43O)C2(O)C(O)C1` (stereo not given in full): the growth is 90.3% (inactive).

In the case of `COc1ccc2sc(-n3nc4nc5n(c(=O)c4c3N)-c3ccccc3Sc3ccccc3-5)nc2c1`, the growth was 90.6% (inactive).

Consider `CC(=O)NNC(=O)c1sc(NC(C)=O)nc1C`, for which the growth was 74.9% (inactive).

With `COc1ccc(CN2C(=O)/C(=C\C(=O)c3ccc(OCCN4CCCCC4)cc3)c3ccccc32)cc1`, the growth was 81.3% (inactive).

Regarding `Cc1nnc(/N=C2\NC(=O)/C(=C/C=C/c3ccccc3)S2)s1`, the growth is 71.7% (inactive).
